PubChem BioAssay AID1159580 (chemical genetic matrix, 2015)
“And” between values parts separate entries of the source, which are not always exact repeats. Identical values can stand only once. The whole screen tested about 5,500 compounds, of which about 2,000 (36%) were called active. Not shown: some 18% with an inconclusive outcome. Cut-off read from the data, not from the text of the source: active = normalized growth mostly below about 0.91 (no sharp cut-off); inconclusive = no clear call, values can overlap the other calls; inactive = mostly above about 0.92. The list shows a part of the results.

Assay: chemical genetic growth profiling, strain panel (AID 1159580);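 note: tested at 20 µM; growth read once vehicle control cultures reached saturation at 30 °C; 1 = growth at the plate median or of vehicle wells; lower values mean less growth of the strain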
Conditions: S. cerevisiae deletion strains, growth OD

Measured: normalized growth

NS(=O)(=O)c1cc2c(cc1C(F)(F)F)NCNS2(=O)=O
inactive: locus YAL013W, strain DEP1, hits give low values 1.03 | locus YAL021C, strain ccr4, hits give low values 0.995 | locus YAL026C, strain drs2, hits give low values 1 | locus YAL030W, strain snc1, hits give low values 0.995 | locus YBL061C, strain skt5, hits give low values 0.996 | locus YBR009C, strain hhf1, hits give low values 0.985 | locus YBR021W, strain FUR4, hits give low values 1 | locus YBR023C, strain chs3, hits give low values 0.989 | locus YBR171W, strain sec66, hits give low values 1.01 | locus YBR229C, strain ROT2, hits give low values 1.02 | locus YBR231C, strain swc5, hits give low values 0.975 | locus YBR279W, strain paf1, hits give low values 0.992 | locus YCL011C, strain gbp2, hits give low values 0.991 | locus YCL016C, strain dcc1, hits give low values 0.969 | locus YCL029C, strain bik1, hits give low values 0.997 | locus YCL061C, strain MRC1, hits give low values 0.997 | locus YCL069W, strain vba3, hits give low values 1 | locus YCR088W, strain abp1, hits give low values 0.999 | locus YDL005C, strain med2, hits give low values 0.99 | locus YDL035C, strain GPR1, hits give low values 1.03 | locus YDL040C, strain nat1, hits give low values 0.996 | locus YDL074C, strain BRE1, hits give low values 1.01 | locus YDL101C, strain DUN1, hits give low values 1.02 | locus YDL185W, strain tfp1, hits give low values 0.997 | locus YDL192W, strain arf1, hits give low values 0.993 | locus YDR001C, strain nth1, hits give low values 1 | locus YDR069C, strain doa4, hits give low values 1.01 | locus YDR101C, strain arx1, hits give low values 1 | locus YDR137W, strain rgp1, hits give low values 1.01 | locus YDR159W, strain sac3, hits give low values 0.966 | locus YDR162C, strain NBP2, hits give low values 1.02 | locus YDR195W, strain ref2 0.994 | locus YDR297W, strain sur2, hits give low values 1.01 | locus YDR318W, strain mcm21, hits give low values 0.986 | locus YDR334W, strain swr1, hits give low values 1.01 | locus YDR335W, strain msn5, hits give low values 0.999 | locus YDR388W, hits give low values 0.998 | locus YDR392W, strain spt3, hits give low values 0.939 | locus YDR502C, strain sam2, hits give low values 0.988 | locus YEL003W, strain gim4, hits give low values 1 | locus YEL037C, strain rad23, hits give low values 1.02 | locus YEL061C, strain CIN8 (second series), hits give low values 1.01 | locus YEL061C, strain CIN8, hits give low values 1.02 | locus YER015W, strain faa2, hits give low values 0.97 | locus YER016W, strain bim1, hits give low values 1 | locus YER110C, hits give low values 0.99 | locus YER111C, strain swi4, hits give low values 1 | locus YER155C, strain BEM2 (second series), hits give low values 0.98 | locus YER155C, strain BEM2, hits give low values 1 | locus YER167W, strain BCK2, hits give low values 1.01 | locus YFR010W, strain ubp6, hits give low values 1 | locus YGL078C, strain dbp3, hits give low values 0.983 | locus YGL086W, strain mad1, hits give low values 0.99 | locus YGL167C, strain pmr1, hits give low values 0.998 | locus YGL173C, strain kem1, hits give low values 0.998 | locus YGL227W, strain vid30, hits give low values 1 | locus YGL240W, strain doc1, hits give low values 0.965 | locus YGL248W, strain PDE1, hits give low values 1.02 | locus YGL253W, strain hxk2, hits give low values 1.01 | locus YGR135W, strain pre9, hits give low values 0.974 | locus YGR252W, strain gcn5, hits give low values 0.922 | locus YHR013C, strain ard1, hits give low values 0.989 | locus YHR027C, strain rpn1, hits give low values 1.01 | locus YHR030C, strain SLT2, hits give low values 1.01 and 0.988 | locus YHR079C, strain IRE1 (second series), hits give low values 0.998 | locus YHR079C, strain IRE1, hits give low values 0.984 | locus YHR094C, strain hxt1, hits give low values 0.993 | locus YHR129C, strain ARP1, hits give low values 1.02 | locus YHR142W, strain chs7, hits give low values 1.01 | locus YHR200W, strain rpn10, hits give low values 0.988 | locus YIL066C, strain RNR3, hits give low values 1.03 | locus YIL073C, strain SPO22, hits give low values 1.01 | locus YIL125W, strain kgd1, hits give low values 0.992 | locus YIR030C, strain dcg1, hits give low values 0.994 | locus YJL092W, strain hpr5, hits give low values 1 | locus YJL095W, strain BCK1 (second series), hits give low values 0.997 | locus YJL095W, strain BCK1, hits give low values 1.03 and 0.978 | locus YJL115W, strain asf1, hits give low values 1.01 | locus YJL129C, strain trk1, hits give low values 1.01 | locus YJL134W, strain LCB3, hits give low values 1.02 | locus YJL154C, strain vps35, hits give low values 0.993 | locus YJL164C, strain tpk1, hits give low values 0.992 | locus YJL166W, strain qcr8, hits give low values 0.993 | locus YJL168C, strain set2, hits give low values 0.987 | locus YJL187C, strain SWE1 (second series), hits give low values 1.02 | locus YJL187C, strain SWE1, hits give low values 0.994 | locus YJR043C, strain POL32, hits give low values 1.02 | locus YJR066W, strain TOR1, hits give low values 0.928 | locus YKL009W, strain mrt4, hits give low values 1 | locus YKL068W, hits give low values 1 | locus YKL085W, strain MDH1 (second series), hits give low values 0.999 | locus YKL085W, strain MDH1, hits give low values 0.999 | locus YKL160W, strain elf1, hits give low values 0.986 | locus YKL190W, strain CNB1, hits give low values 1.02 | locus YKR001C, strain vps1, hits give low values 1.01 | locus YKR026C, strain gcn3, hits give low values 0.993 | locus YKR091W, strain srl3, hits give low values 0.993 | locus YLL001W, strain dnm1, hits give low values 0.98 | locus YLL026W, hits give low values 0.994 | locus YLL041C, strain sdh2, hits give low values 0.997 | locus YLR027C, strain aat2, hits give low values 1.01 | locus YLR039C, strain RIC1, hits give low values 1.07 | locus YLR058C, strain SHM2, hits give low values 1.02 | locus YLR102C, strain apc9, hits give low values 0.985 | locus YLR113W, strain HOG1, hits give low values 0.991 | locus YLR221C, strain rsa3, hits give low values 0.974 | locus YLR258W, strain gsy2, hits give low values 0.992 | locus YLR262C, strain YPT6 (second series), hits give low values 1 | locus YLR262C, strain YPT6, hits give low values 1.03 | locus YLR268W, strain sec22, hits give low values 0.988 | locus YLR320W, strain mms22, hits give low values 0.988 | locus YLR330W, strain CHS5, hits give low values 1.02 | locus YLR342W, strain FKS1 (second series), hits give low values 1.01 | locus YLR342W, strain FKS1, hits give low values 1 | locus YLR357W, strain rsc2, hits give low values 0.971 | locus YLR370C, strain arc18, hits give low values 0.999 | locus YLR371W, strain rom2, hits give low values 0.979 | locus YLR384C, strain iki3, hits give low values 0.988 | locus YLR418C, strain cdc73, hits give low values 0.967 | locus YML016C, strain PPZ1, hits give low values 1.02 | locus YML032C, strain rad52, hits give low values 0.985 | locus YML120C, strain ndi1, hits give low values 0.983 | locus YML124C, strain tub3, hits give low values 0.988 | locus YMR058W, strain fet3, hits give low values 1.01 | locus YMR078C, strain ctf18, hits give low values 0.997 | locus YMR125W, strain sto1, hits give low values 0.982 | locus YMR129W, hits give low values 0.999 | locus YMR205C, strain PFK2, hits give low values 0.982 | locus YMR223W, strain ubp8, hits give low values 0.986 | locus YMR231W, strain pep5, hits give low values 0.998 | locus YMR307W, strain GAS1, hits give low values 1.01 | locus YNL067W, strain RPL9B, hits give low values 1.02 | locus YNL071W, strain lat1, hits give low values 1 | locus YNL153C, strain GIM3, hits give low values 1.01 | locus YNL183C, strain NPR1, hits give low values 0.96 | locus YNL209W, strain ssb2, hits give low values 0.986 | locus YNL233W, strain BNI4, hits give low values 1.02 | locus YNL248C, strain rpa49, hits give low values 1 | locus YNL250W, strain rad50, hits give low values 0.996 | locus YNL271C, strain bni1, hits give low values 0.999 | locus YNL298W, strain CLA4, hits give low values 0.983 | locus YNL307C, strain MCK1, hits give low values 0.988 | locus YNL322C, strain KRE1 (second series), hits give low values 0.99 | locus YNR049C, strain mso1, hits give low values 0.996 | locus YNR052C, strain pop2, hits give low values 0.991 | locus YOL012C, strain htz1 0.725 | locus YOL147C, strain pex11, hits give low values 0.991 | locus YOR001W, strain rrp6, hits give low values 1.01 | locus YOR061W, strain CKA2, hits give low values 1.03 | locus YOR069W, strain VPS5, hits give low values 1.02 | locus YOR070C, strain gyp1, hits give low values 0.992 | locus YOR080W, strain dia2, hits give low values 0.99 | locus YOR083W, strain WHI5, hits give low values 1.04 | locus YOR106W, strain vam3, hits give low values 0.974 | locus YOR136W, strain idh2, hits give low values 0.991 | locus YOR144C, strain elg1, hits give low values 0.991 | locus YOR184W, strain ser1, hits give low values 0.982 | locus YOR231W, strain MKK1, hits give low values 0.991 | locus YOR265W, strain rbl2, hits give low values 0.993 | locus YOR270C, strain vph1, hits give low values 1.03 | locus YOR290C, strain snf2, hits give low values 0.935 | locus YOR316C, strain cot1, hits give low values 0.997 | locus YPL051W, strain arl3, hits give low values 0.98 | locus YPL055C, strain LGE1, hits give low values 1.02 | locus YPL078C, strain atp4, hits give low values 1 | locus YPL106C, strain sse1, hits give low values 0.966 | locus YPL240C, strain hsp82, hits give low values 0.994 | locus YPL241C, strain CIN2, hits give low values 1.02 | locus YPL256C, strain CLN2, hits give low values 0.976 | locus YPR119W, strain clb2, hits give low values 0.994 | locus YPR141C, strain kar3, hits give low values 0.988 | locus YPR163C, strain tif3, hits give low values 0.995 | locus YPR167C, strain met16, hits give low values 0.987 | strain wtn01, hits give low values 0.977
